Several values for one entry are separate records, joined by “and”; a condition that tells them apart may be missing. Identical values can stand only once. Counter-ions that a name gives are not always drawn. A number with no mark means an inactive call.
Legend:
[1] = test system: Plasmodium falciparum NF54/iGP1_RE9H ulg8 stage V gametocytes; assay: gametocyte viability (luciferase signal relative to DMSO control) (% of DMSO control); higher = less gametocytocidal activity, active = 50 or less; conditions: exposure time: 72 h
Method: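 Synchronous P. falciparum NF54/iGP1_RE9H ulg8 mature stage V gametocytes (day 12) were exposed to Cayman Epigenetics Screening Library compounds at 10 µM or 1 µM for 72 h at 37 °C. Viability was read as RE9H luciferase bioluminescence, normalised to DMSO plate controls (100%); 50 µM methylene blue was the positive control.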

[2] = test system: Plasmodium falciparum NF54/iGP1_RE9H ulg8 stage V gametocytes; assay: gametocyte viability (luciferase signal relative to DMSO control) (% of DMSO control); higher = less gametocytocidal activity, active = 50 or less; conditions: exposure time: 72 h; remark: listed apart in the source
Summary of the method: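 Gametocyte viability is reported relative to the average of DMSO vehicle wells on the same plate. The assay used day-12 stage V NF54/iGP1_RE9Hulg8 gametocytes at ~2.5% gametocytemia and 3% hematocrit, in 0.5% Albumax II medium, added to 96-well plates of compounds spotted in nanolitre volumes for final 10 µM or 1 µM, one well each. After 72 h at 37 °C, 90 µl was mixed with 10 µl D-luciferin (30 mg/ml), and luminescence was recorded with an IVIS Lumina II.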

SMILES | gametocyte viability ([1]; concentration: 1 µM) | gametocyte viability ([1]; concentration: 10 µM) | gametocyte viability ([2]; concentration: 1 µM) | gametocyte viability ([2]; concentration: 10 µM)
C#Cc1cccc(Nc2ncnc3cc(OC)c(OCCCCCCC(=O)NO)cc23)c1 | 58.7 | 56.7 |  | 
O=C(/C=C/C#Cc1cccc(NS(=O)(=O)c2ccccc2)c1)NO [Oxamflatin] | 101 | 168 |  | 
CC(/C=C/C(=O)NO)=C\[C@@H](C)C(=O)c1ccc(N(C)C)cc1 [Trichostatin A] | 53.7 | 35.4 (active) |  | 
CCCCN(Cc1ccc(C(=O)NO)cc1)C(=O)Nc1ccccc1 [Nexturastat A] | 103 | 67.7 |  | 
COc1cccc2c1c(O)c(C(=O)N(C)c1ccc(C(F)(F)F)cc1)c(=O)n2C [Tasquinimod] | 83.1 | 82.9 |  | 
O=C(c1cncc(Br)c1)N1CCC(N2CCCC2)CC1 | 86.5 | 91.4 |  | 
O=C(NN=Cc1c(O)ccc2ccccc12)c1ccncc1 | 84.7 | 65.4 |  | 
Cc1cc(C)c(CNC(=O)c2cc(-c3ccc(N4CCN(C)CC4)nc3)cc3c2c(C)cn3C(C)C)c(=O)[nH]1 | 78.5 | 62.9 |  | 
Nc1ncn([C@@H]2O[C@H](CO)[C@@H](O)[C@H]2O)c(=O)n1 [5-Azacytidine] | 89 | 90.8 |  | 
CCCNNC(=O)c1ccc(CNC(=O)/C=C/c2ccccc2)cc1 [HDAC3 Inhibitor] | 83.6 | 93.8 |  | 
CO[C@@H](C(=O)N1Cc2[nH]nc(NC(=O)c3ccc(N4CCN(C)CC4)cc3)c2C1)c1ccccc1 |  |  | 89.5 | 71.6
O=C(Nc1ccc(OC(F)(F)F)cc1)c1sccc1NCc1ccnc2ccccc12 |  |  | 96.9 | 86.6
Cc1ccc([N+](=O)[O-])cc1S(=O)(=O)N(C)/N=C/c1cnc2ccc(Br)cn12 |  |  | 94.9 | 101
N#C/C(=C\c1ccc(O)c(O)c1)C(=O)Nc1ccccc1 |  |  | 99.6 | 104
COc1cc(C=C(C#N)C(N)=O)cc(CSc2nc3ccccc3s2)c1O |  |  | 111 | 113
N#CC(=C(/N)Sc1ccccc1N)/C(C#N)=C(/N)Sc1ccccc1N |  |  | 100 | 103
Oc1ccc(-c2nc(-c3ccc(F)cc3)c(-c3ccncc3)[nH]2)cc1 |  |  | 112 and 117 | 115 and 132
COc1ccc(-c2ccc3c(N4CCOCC4)nc(N4C[C@@H](C)O[C@@H](C)C4)nc3n2)cc1CO |  |  | 97.1 | 108
O=C(c1ccc(/C=C/c2n[nH]c3ccccc23)cc1)N1CCNCC1 |  |  | 104 | 93.7
O=Nc1c(-c2c(O)[nH]c3ccccc23)[nH]c2ccccc12 [Indirubin-3'-monooxime] |  |  | 90.1 | 86.8
O=S(=O)(c1cccc2c(Cl)cccc12)N1CCCNCC1 |  |  | 93.2 | 90
CNCCNS(=O)(=O)c1cccc2cnccc12 |  |  | 104 | 108
O=C(NOCC1CC1)c1ccc(F)c(F)c1Nc1ccc(I)cc1Cl |  |  | 93.2 | 98.6
O=c1cc(N2CCOCC2)oc2c(-c3ccccc3)cccc12 |  |  | 105 and 79.5 | 103 and 92
Cn1cc(C2=C(c3cn(CCCSC(=N)N)c4ccccc34)C(=O)NC2=O)c2ccccc21 [Ro 31-8220 mesylate] |  |  | 123 | 78.9
CC(C)(C)c1cc(NC(=O)Nc2ccc(-c3cn4c(n3)sc3cc(OCCN5CCOCC5)ccc34)cc2)no1 [Quizartinib (AC220)] |  |  | 97.7 | 85.9
COc1cc2/c(=N/c3ccc(Br)cc3F)nc[nH]c2cc1OCC1CCN(C)CC1 [Vandetanib (Zactima)] |  |  | 88.8 | 108
N#CC(=Cc1ccc2[nH]ccc2c1)C(N)=C(C#N)C#N |  |  | 100 | 104
NCCNS(=O)(=O)c1cccc2cnccc12 |  |  | 105 | 107
Cn1cnc2c(NCc3ccccc3)nc(NCCO)nc21 [Olomoucine] |  |  | 95.2 | 91.5

Source: the supplement of paper PMC12297408
